# Assay results: PubChem BioAssay (NCI)
# About 79,000 compounds went through this panel and 15% of them were active in at least one assay; those are over-represented in the sample as a whole. A number with no mark means an inactive call. Activity calls are given as the source filed them. Rule as the data show it: active = growth inhibition above about 70%; inactive = the rest.
# What was measured:
# [1] = NCI Yeast Anticancer Drug Screen. Data for the rad52 strain (AID 147);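 also: 0% = growth of vehicle-treated control cultures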; details: S. cerevisiae rad52 mutant growth inhibition, hits give high values
# Summary of the method: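 Screen used a yeast mutant impaired in DNA repair. After compound exposure, growth was measured. Values reflect inhibition compared with vehicle-treated cells.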
# [2] = NCI Yeast Anticancer Drug Screen. Data for the wt1 strain (AID 149);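 also: 0% = growth of vehicle-treated wt1 cultures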; details: S. cerevisiae wt1 strain (SPY 50644) growth inhibition, hits give high values
# Summary of the method: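 Growth inhibition read against vehicle controls after compound exposure of the wt1 yeast strain.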
# [3] = NCI Yeast Anticancer Drug Screen. Data for the rad50EPP+ strain (AID 151);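 also: 0% = growth of vehicle-treated control cultures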; details: S. cerevisiae rad50 mutant strain, hits give high values
# Summary of the method: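 Exposing the rad50EPP+ strain to each compound, growth was compared with vehicle-only cultures to give inhibition.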
# [4] = NCI Yeast Anticancer Drug Screen. Data for the mgt1 strain (AID 153); details: S. cerevisiae mgt1 mutant growth inhibition, hits give high values
# Summary of the method: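 Genetically defined yeast (mgt1) treated with compound; inhibition of growth expressed against vehicle-treated controls.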
# [5] = NCI Yeast Anticancer Drug Screen. Data for the rad50 strain (AID 155);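 also: 0% = growth of vehicle-only cultures of the same strain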; details: S. cerevisiae rad50 strain growth inhibition, hits give high values
# Summary of the method: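 Readout: growth inhibition relative to vehicle-treated cultures. Compound exposure was carried out in a genetically defined yeast strain deficient in DNA damage repair.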
# [6] = NCI Yeast Anticancer Drug Screen. Data for the mec2-1 strain (AID 157); details: S. cerevisiae mec2-1 strain, hits give high values
# Summary of the method: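 Readout is yeast growth inhibition, normalised to vehicle-treated controls, in the mec2-1 strain exposed to compound.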
# [7] = NCI Yeast Anticancer Drug Screen. Data for the rad14 strain (AID 159);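 also: 0% = growth of vehicle-treated control cultures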; details: S. cerevisiae rad14 strain growth inhibition, hits give high values
# Summary of the method: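 Growth inhibition vs vehicle controls; genetically altered yeast strain (DNA damage repair defect) treated with test compounds.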
# [8] = NCI Yeast Anticancer Drug Screen. Data for the CLN2oe strain (AID 163);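 also: 0% = growth of vehicle-only control cultures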; details: S. cerevisiae CLN2oe strain, hits give high values
# Summary of the method: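 Values reflect how much compound exposure reduced yeast growth, referenced to vehicle-exposed cells. Assay organism is a strain with a defined genetic change affecting cell-cycle control.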
# [9] = NCI Yeast Anticancer Drug Screen. Data for the bub3 strain (AID 167); details: S. cerevisiae bub3 mutant strain, hits give high values
# Summary of the method: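 Readout: yeast growth inhibition, expressed relative to vehicle-only wells. The test organism is a mutant strain from a panel with lesions in DNA repair or checkpoint genes.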
# [10] = NCI Yeast Anticancer Drug Screen. Data for the wt2 strain (AID 169);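 also: 0% = growth of vehicle-treated yeast cultures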; details: S. cerevisiae wt2 strain growth inhibition, hits give high values
# Summary of the method: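 Values express reduction in yeast growth under compound treatment, referenced to vehicle-treated cells.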
# [11] = NCI Yeast Anticancer Drug Screen. Data for the mlh1 strain (AID 171);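 also: 0% = growth of vehicle-treated control cultures of the same strain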; details: S. cerevisiae mlh1 strain growth inhibition, hits give high values
# Summary of the method: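 Steps: expose the defined-mutant yeast strain to compound; expose a parallel culture to vehicle; measure growth; express compound effect as inhibition relative to the vehicle culture.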
# [12] = NCI Yeast Anticancer Drug Screen. Data for the sgs1 strain (AID 173);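 also: 0% = growth of vehicle-only control cultures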; details: S. cerevisiae sgs1 mutant, hits give high values
# Summary of the method: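 Treat defined-mutant yeast with compound; measure growth; calculate inhibition relative to vehicle-treated cells.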
# [13] = NCI Yeast Anticancer Drug Screen. Data for the rad18 strain (AID 177); details: S. cerevisiae rad18 mutant growth inhibition, hits give high values
# Summary of the method: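 A genetically defined yeast mutant impaired in DNA damage repair was treated with test compounds, then its growth was measured against cultures receiving vehicle alone.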
# [14] = NCI Yeast Anticancer Drug Screen. Data for the sgs1 mgt1 strain (AID 161);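 also: 0% = growth of cultures given vehicle only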; details: S. cerevisiae sgs1 mgt1 strain, hits give high values
# Summary of the method: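 This yeast growth screen uses a strain with defined DNA-repair lesions; compound-treated growth is compared with vehicle-treated growth.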
# [15] = NCI Yeast Anticancer Drug Screen. Data for the cln2 rad14 strain (AID 165);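 also: 0% = growth equal to vehicle treated cultures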; details: S. cerevisiae cln2 rad14 strain, hits give high values
# Summary of the method: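 Relative to vehicle controls, growth inhibition of compound-treated cln2 rad14 yeast was recorded.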
# [16] = NCI Yeast Anticancer Drug Screen. Data for the mlh1 rad18 strain (AID 175); details: S. cerevisiae mlh1 rad18 strain growth inhibition, hits give high values
# Summary of the method: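 Test agents were incubated with a yeast strain of defined genotype (DNA damage repair defect). Inhibition of growth was derived by comparison with vehicle-exposed cultures.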
# [17] = at 5.0 µM (retest, dose inferred, filed as 0.5)
# [18] = at 50.0 µM (retest, dose inferred, filed as 5.0)
compound,measurement,setting,value
Cc1cc(O)c2c(c1)C(=O)C=C(Br)C2=O,growth inhibition,[1]; at 1.2 µM,38%
same,growth inhibition,[1]; at 3.7 µM,76% (active)
same,growth inhibition,[1]; at 11.0 µM,98% (active)
same,growth inhibition,[1]; at 33.0 µM,98% (active)
same,growth inhibition,[1]; at 100.0 µM,94% (active)
same,growth inhibition,[2]; at 1.2 µM,-1%
same,growth inhibition,[2]; at 3.7 µM,-2%
same,growth inhibition,[2]; at 11.0 µM,6%
same,growth inhibition,[2]; at 33.0 µM,98% (active)
same,growth inhibition,[2]; at 100.0 µM,96% (active)
same,growth inhibition,[3]; at 1.2 µM,58%
same,growth inhibition,[3]; at 3.7 µM,88% (active)
same,growth inhibition,[3]; at 11.0 µM,99% (active)
same,growth inhibition,[3]; at 33.0 µM,99% (active)
same,growth inhibition,[3]; at 100.0 µM,95% (active)
same,growth inhibition,[4]; at 1.2 µM,7%
same,growth inhibition,[4]; at 3.7 µM,21%
same,growth inhibition,[4]; at 11.0 µM,72% (active)
same,growth inhibition,[4]; at 33.0 µM,98% (active)
same,growth inhibition,[4]; at 100.0 µM,97% (active)
same,growth inhibition,[5]; at 1.2 µM,38%
same,growth inhibition,[5]; at 3.7 µM,71% (active)
same,growth inhibition,[5]; at 11.0 µM,97% (active)
same,growth inhibition,[5]; at 33.0 µM,99% (active)
same,growth inhibition,[5]; at 100.0 µM,94% (active)
same,growth inhibition,[6]; at 1.2 µM,40%
same,growth inhibition,[6]; at 3.7 µM,67%
same,growth inhibition,[6]; at 11.0 µM,94% (active)
same,growth inhibition,[6]; at 33.0 µM,99% (active)
same,growth inhibition,[6]; at 100.0 µM,98% (active)
same,growth inhibition,[7]; at 1.2 µM,37%
same,growth inhibition,[7]; at 3.7 µM,64%
same,growth inhibition,[7]; at 11.0 µM,97% (active)
same,growth inhibition,[7]; at 33.0 µM,99% (active)
same,growth inhibition,[7]; at 100.0 µM,96% (active)
same,growth inhibition,[8]; at 1.2 µM,7%
same,growth inhibition,[8]; at 3.7 µM,16%
same,growth inhibition,[8]; at 11.0 µM,40%
same,growth inhibition,[8]; at 33.0 µM,99% (active)
same,growth inhibition,[8]; at 100.0 µM,97% (active)
same,growth inhibition,[9]; at 1.2 µM,88% (active)
same,growth inhibition,[9]; at 3.7 µM,86% (active)
same,growth inhibition,[9]; at 11.0 µM,98% (active)
same,growth inhibition,[9]; at 33.0 µM,92% (active)
same,growth inhibition,[9]; at 100.0 µM,98% (active)
same,growth inhibition,[10]; at 1.2 µM,-4%
same,growth inhibition,[10]; at 3.7 µM,7%
same,growth inhibition,[10]; at 11.0 µM,54%
same,growth inhibition,[10]; at 33.0 µM,99% (active)
same,growth inhibition,[10]; at 100.0 µM,97% (active)
same,growth inhibition,[11]; at 1.2 µM,11%
same,growth inhibition,[11]; at 3.7 µM,25%
same,growth inhibition,[11]; at 11.0 µM,71% (active)
same,growth inhibition,[11]; at 33.0 µM,99% (active)
same,growth inhibition,[11]; at 100.0 µM,98% (active)
same,growth inhibition,[12]; at 1.2 µM,4%
same,growth inhibition,[12]; at 3.7 µM,11%
same,growth inhibition,[12]; at 11.0 µM,66%
same,growth inhibition,[12]; at 33.0 µM,99% (active)
same,growth inhibition,[12]; at 100.0 µM,96% (active)
same,growth inhibition,[13]; at 1.2 µM,10%
same,growth inhibition,[13]; at 3.7 µM,41%
same,growth inhibition,[13]; at 11.0 µM,95% (active)
same,growth inhibition,[13]; at 33.0 µM,98% (active)
same,growth inhibition,[13]; at 100.0 µM,94% (active)
O=[N+]([O-])c1cc(S(=O)(=O)Nc2ccccc2)ccc1Cl,growth inhibition,[1]; at 1.2 µM,2%
same,growth inhibition,[1]; at 3.7 µM,6%
same,growth inhibition,[1]; at 11.0 µM,15%
same,growth inhibition,[1]; at 33.0 µM,89% (active)
same,growth inhibition,[1]; at 100.0 µM,98% (active)
same,growth inhibition,[2]; at 1.2 µM,-20%
same,growth inhibition,[2]; at 3.7 µM,-20%
same,growth inhibition,[2]; at 11.0 µM,0%
same,growth inhibition,[2]; at 33.0 µM,86% (active)
same,growth inhibition,[2]; at 100.0 µM,99% (active)
same,growth inhibition,[3]; at 1.2 µM,14%
same,growth inhibition,[3]; at 3.7 µM,6%
same,growth inhibition,[3]; at 11.0 µM,1%
same,growth inhibition,[3]; at 33.0 µM,20%
same,growth inhibition,[3]; at 100.0 µM,48%
same,growth inhibition,[4]; at 1.2 µM,15%
same,growth inhibition,[4]; at 3.7 µM,3%
same,growth inhibition,[4]; at 11.0 µM,30%
same,growth inhibition,[4]; at 33.0 µM,93% (active)
same,growth inhibition,[4]; at 100.0 µM,99% (active)
same,growth inhibition,[6]; at 1.2 µM,-10%
same,growth inhibition,[6]; at 3.7 µM,-5%
same,growth inhibition,[6]; [17],42%
same,growth inhibition,[6]; at 11.0 µM,21%
same,growth inhibition,[6]; at 33.0 µM,91% (active)
same,growth inhibition,[6]; [18],99% (active)
same,growth inhibition,[6]; at 50.0 µM,90.5% (active)
same,growth inhibition,[6]; at 100.0 µM,99% (active)
same,growth inhibition,[7]; at 1.2 µM,-4%
same,growth inhibition,[7]; at 3.7 µM,-8%
same,growth inhibition,[7]; at 11.0 µM,2%
same,growth inhibition,[7]; at 33.0 µM,91% (active)
same,growth inhibition,[7]; at 100.0 µM,98% (active)
same,growth inhibition,[14]; [17],-26%
same,growth inhibition,[14]; [18],95% (active)
same,growth inhibition,[14]; at 50.0 µM,90.5% (active)
same,growth inhibition,[8]; at 1.2 µM,-8%
same,growth inhibition,[8]; at 3.7 µM,-1%
same,growth inhibition,[8]; at 11.0 µM,35%
same,growth inhibition,[8]; at 33.0 µM,93% (active)
same,growth inhibition,[8]; at 100.0 µM,98% (active)
same,growth inhibition,[15]; [17],33%
same,growth inhibition,[15]; [18],97% (active)
same,growth inhibition,[15]; at 50.0 µM,89.2% (active)
same,growth inhibition,[9]; at 1.2 µM,11%
same,growth inhibition,[9]; at 3.7 µM,19%
same,growth inhibition,[9]; [17],-20%
same,growth inhibition,[9]; at 11.0 µM,45%
same,growth inhibition,[9]; at 33.0 µM,91% (active)
same,growth inhibition,[9]; [18],96% (active)
same,growth inhibition,[9]; at 50.0 µM,86.2% (active)
same,growth inhibition,[9]; at 100.0 µM,99% (active)
same,growth inhibition,[10]; at 1.2 µM,-26%
same,growth inhibition,[10]; at 3.7 µM,-6%
same,growth inhibition,[10]; at 11.0 µM,4%
same,growth inhibition,[10]; at 33.0 µM,90% (active)
same,growth inhibition,[10]; at 100.0 µM,99% (active)
same,growth inhibition,[11]; at 1.2 µM,-34%
same,growth inhibition,[11]; at 3.7 µM,-20%
same,growth inhibition,[11]; at 11.0 µM,13%
same,growth inhibition,[11]; at 33.0 µM,89% (active)
same,growth inhibition,[11]; at 100.0 µM,98% (active)
same,growth inhibition,[12]; at 1.2 µM,4%
same,growth inhibition,[12]; at 3.7 µM,-3%
same,growth inhibition,[12]; at 11.0 µM,33%
same,growth inhibition,[12]; at 33.0 µM,89% (active)
same,growth inhibition,[12]; at 100.0 µM,98% (active)
same,growth inhibition,[16]; [17],35%
same,growth inhibition,[16]; [18],100% (active)
same,growth inhibition,[16]; at 50.0 µM,86.8% (active)
same,growth inhibition,[13]; at 1.2 µM,1%
same,growth inhibition,[13]; at 3.7 µM,9%
same,growth inhibition,[13]; at 11.0 µM,27%
same,growth inhibition,[13]; at 33.0 µM,94% (active)
same,growth inhibition,[13]; at 100.0 µM,99% (active)
